HT1080 IDH1KD tx = HT-1080 IDH1 knockdown cell toxicity (counter line). HT-1080 IDH1 knockdown viability, ATP luminescence, 48 h. Potency, µM (top dose mostly 46.1 µM), for the others: at the top dose activity, negative = toxicity, usual class: cytotoxic. hit rate 2% among 360,000;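 further: potency means the concentration at half of the fitted maximal effect; 0% = DMSO wells and -100% = cell-free medium wells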
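Using the IDH1-knockdown HT-1080 line run in the same batch and compound series as the NT line, viability after 48 h at 37 °C was determined by CellTiter-Glo luminescence and expressed as % activity.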
DT40 TDP1 no CPT = qHTS for Inhibitors of human tyrosyl-DNA phosphodiesterase 1 (TDP1): qHTS in cells in absence of CPT; DT40 Tdp1-/- hTDP1 cells, no CPT, ATP luminescence, 48 h; Potency, µM (series often up to 46.2 µM), inactives show at the top dose activity change, negative = growth inhibition, actives largely listed as inhibitors; hit rate 15% among 420,000; AID 686978, 2013; further: potency means the concentration at half of the fitted maximal effect; nearly all actives have a fitted effect of over 55% in size
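A cellular qHTS used chicken DT40 cells lacking endogenous Tdp1 but carrying stably transfected human TDP1. Compounds were applied without camptothecin, and cell growth kinetics were judged by ATP-dependent luminescence after ≥48 hr.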
TDP1 cell CPT = growth inhibition of DT40 Tdp1-/-;hTDP1 cells with camptothecin (screen for TDP1 inhibitors) | chicken DT40 Tdp1-/-;hTDP1 cells + 20 nM CPT, ATP luminescence, 48 h | Potency, µM (doses to about 46.2 µM), for inactives: top-dose activity change, negative = growth inhibition, most hits filed as inhibitors | hit rate 12% among 420,000 | AID 686979; further: potency means the concentration at half of the fitted maximal effect; nearly all actives have a fitted effect of over 55% in size
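Chicken DT40 Tdp1-/- cells complemented with human TDP1, 400 cells/well, exposed to compounds plus 20 nM camptothecin for at least 48 h at 37 C; viability read as ATP content by CellTiter-Glo luminescence.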
IL-1B inflam inh = blocks inflammasome-driven IL-1 beta release; THP-1 LPS/ATP IL-1B secretion, AlphaLISA, 16 h; active compounds read low; activity change, % at 57.5 µM; hit rate 4.7% among 360,000; AID 743279; in the data active means activity change below about -50%; inconclusive means mostly about -30% to -49%
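Secreted IL-1B measured by AlphaLISA bead assay after 16 h compound exposure of THP-1 cells; compounds (final up to 57.5 uM) added 1 h before LPS (250 ng/mL) and ATP (1.25 mM) stimulation; lower signal means less secretion.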
HT1080-NT tox = kills 2HG-producing HT-1080-NT fibrosarcoma cells. HT-1080-NT fibrosarcoma viability, CellTiter-Glo ATP luminescence, 48 h. Potency, µM (doses to about 46.1 µM), for inactives: top-dose activity, negative = less viability, usual class: cytotoxic. hit rate 1.6% among 360,000. AID 686970;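 further: NT is the 2HG producing partner of a matched IDH1 knockdown line; potency means the concentration at half of the fitted maximal effect; 0% = DMSO-treated cells and -100% = media-only wells without cells; nearly all actives have a fitted effect of over 55% in size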
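Compounds were tested in concentration-response format on HT-1080-NT cells for 48 hours at 37 degrees C. Cell viability came from CellTiter-Glo luminescence; curves were classified by r2, response magnitude and activity.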
* = called active by the depositor; i = inactive; ? = inconclusive; / = no result shown; [ ] = remark or other dose. The list is not random: actives were taken first. Their share in the collection is about 19%. Unless noted, the call rests on the fitted dose curve; in most records, active means well fitted curve in the direction sought with a large enough effect; inconclusive means small, poorly fitted or top-dose-only effect, or another doubt; inactive means no such curve, though single readings can be large; an effect the other way counts as inactive or inconclusive. Unless noted, on the % scale 0 is the no-effect control and ±100 the full control effect.

SMILES	HT1080 IDH1KD tx	DT40 TDP1 no CPT	TDP1 cell CPT	IL-1B inflam inh	HT1080-NT tox
CC(C(=O)NC1CCCC1)n1c(-c2ccccn2)nc2ccccc21 (stereo unspecified)	-11%	?	?	13	-1%
NC(=O)C1CCN(C2=C(Cl)C(=O)c3ccccc3C2=O)CC1	21µM*	2.9µM*	2.3µM*	-98*	?
Cc1ccccc1NC(=O)c1ccc(Cl)c(S(=O)(=O)N2CCCCCC2)c1	/	16µM*	?	/	/
COCCSc1nc(N)c2c3c(sc2n1)CN(C)CC3	-6%	?	-18%	35	0%
CCN(CC)S(=O)(=O)c1ccc(C(=O)NNC(=O)c2csc(N3CCOCC3)n2)cc1	-17%	-19%	-3%	6	-1%
Oc1ccc(N=Nc2ccc3c(c2)OCCO3)c2ncccc12	3.7µM*	2.1µM*	2.9µM*	115	?
O=C(Nc1ccccc1)c1ccc(-c2ccccc2Cl)o1	-5%	18µM*	21µM*	-17	0%
COC(=O)c1cccc(NC(=O)CCSc2ccc(Cl)cc2)c1C	-9%	-28%	-16%	?	-9%
COc1cccc(C2C(C(=O)Nc3ccccc3OC)=C(C)Nc3nc4ccccc4n32)c1 (stereo unspecified)	/	15µM*	?	/	/
COc1cccc(-c2cc(C(=O)NN3CCOCC3)c3ccccc3n2)c1	13%	4.6µM*	?	0	5%
Cc1ccnc2c(N3C(=O)C4C5c6ccccc6C(c6ccccc65)C4C3=O)cccc12 (stereo unspecified)	-22%	16µM*	21µM*	?	0%
CC(Sc1nnc(NC2CC2)s1)C(=O)Nc1ccc(N2CCOCC2)cc1 (stereo unspecified)	13%	-20%	3%	-10	0%
Cc1ccccc1Nc1c(C)c(C)nc2ncnn12	-20%	21µM*	16µM*	3	-22%
CCOC(=O)c1cc(-c2ccc(C)cc2)n(CC(=O)NCc2ccco2)c1C	-6%	-8%	-16%	21	5%
Cc1cc(C)c2c(CC(=O)Nc3ccccc3C(F)(F)F)coc2c1	/	14%	-2%	/	/
Cc1noc(C)c1CN(C(=S)NC(C)C)c1ccccc1	18%	-21%	17%	36	13%
COc1ccc(CCNC(=O)COC(=O)c2cc(S(=O)(=O)N3CCCC3)ccc2O)cc1	5%	12%	7%	16	4%
COc1ccc(CNC(=O)c2ccc(-c3ccc(F)c(F)c3)c3ccoc23)cc1OC	-25%	15µM*	21µM*	-12	-24%
Oc1ccc(C2C(c3ccccc3)=NN=C(c3ccc(Cl)cc3)N2O)c(O)c1 (stereo unspecified)	-1%	-23%	-15%	?	-1%
CCc1ccc(-c2cc(C(=O)Nc3c(C)n(C)n(-c4ccccc4)c3=O)c3ccccc3n2)s1	?	16µM*	?	-28	-20%
COC(=O)c1ccccc1NC(=O)NCc1ccc2c(c1)CCN2C(=O)c1ccccc1	/	16µM*	23µM*	/	/
CN(C)S(=O)(=O)Oc1ccsc1C(=O)Nc1cccc(Cl)c1	0%	-24%	3%	-20	-6%
Cn1c(=O)c(C(=O)CCl)c(N)n(Cc2ccccc2)c1=O	-19%	4.6µM*	4.1µM*	-95*	-6%
O=C(Cc1ccccc1)N/N=C/c1cccc([N+](=O)[O-])c1	0%	?	2%	-8	14%
COc1cc(N=Nc2ccccc2C(=O)O)ccc1O	-8%	-24%	-14%	30	-4%
COc1ccc(S(=O)(=O)N2c3cc(C)ccc3OCC2C(C)(C)C)cc1 (stereo unspecified)	5.8µM*	?	16µM*	24	5.8µM*
Cc1ccccc1C(=O)N1CCN(C(c2ccccc2)c2ccccc2)CC1	-20%	23µM*	?	-29	-13%
O=C(c1ccco1)N1CCN(Cc2nnnn2CCc2ccccc2)CC1	13%	-15%	0%	3	15%

Screens: PubChem, National Center for Advancing Translational Sciences (NCATS)
